Assay results as given in PubChem BioAssay (NCATS).
Records with an inconclusive call do not appear. A call without a number means that no potency is given here. Unmarked numbers belong to inactive results. Activity calls are given as the source filed them. The call rests on the fitted dose curve; in most records, active means well fitted cell-killing curve with a large enough effect; inconclusive means small, poorly fitted or top-dose-only effect, or effect the other way; inactive means flat fitted curve, though single readings scatter. Where a SMILES comes first, the peptide text is derived from it. [ ]: non-standard residue; d: D form. ξ: configuration not given here. ξPhe(βξ-Me) = CC(c1ccccc1)C(N)C(=O)O; GABA = NCCCC(=O)O

Tested on: OV90
Assay: Primary qHTS to identify gynecologic anti-cancer compounds using libraries of approved drugs and bioactive compounds (AID 1345084); further: nearly all actives have a fitted effect of over 55% in size
Conditions: Gynecologic cancer cell panel viability, ATPlite luminescence, 48 h; series mostly up to 57.5 µM
Summary of the method: (§1)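 Cytotoxicity screen measuring ATP content by luciferase luminescence. Each compound is applied at five concentrations for 48 h at 37 C with 5% CO2.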

Question: With `C/C=C(\C)C(=O)O[C@@H]1CC2[C@@H](CC=C3C[C@@H](O[C@H]4C[C@H](OC)[C@H](O[C@H]5C[C@H](OC)[C@H](O[C@H]6C[C@H](OC)[C@H](O[C@H]7C[C@@H](OC)[C@H](O[C@@H]8O[C@H](CO)[C@@H](O)[C@H](O)[C@H]8O)[C@@H](C)O7)[C@@H](C)O6)[C@@H](C)O5)[C@@H](C)O4)CC[C@@]32C)[C@@]2(O)CC[C@H](C(C)=O)[C@@]12C` (stereo partly drawn) as the compound, how does the activity change, negative = cytotoxicity read?
Answer: 3.72% [at 6.55 µM]

Question: `C[C@@H]1O[C@@H](O[C@H]2[C@H](OC(=O)[C@]34CCC(C)(C)C[C@H]3C3=CCC5[C@@]6(C)C[C@H](O)[C@H](O[C@@H]7O[C@H](CO[C@@H]8OC[C@H](O)[C@H](O)[C@H]8O)[C@@H](O)[C@H](O)[C@H]7O)C(C)(C)C6CC[C@@]5(C)[C@]3(C)C[C@H]4O)OC[C@@H](O)[C@@H]2O)[C@H](O)[C@H](O[C@@H]2OC[C@](O)(CO)[C@H]2O)[C@H]1O[C@@H]1OC[C@H](O)[C@H](O[C@@H]2OC[C@@H](O)[C@H](O)[C@H]2O)[C@H]1O` (stereo partly drawn) was tested. Which activity change, negative = cytotoxicity did it give?
Answer: -1.75% [at 6.55 µM]

Question: For `O=C(NCC(=O)N1CC[C@H](NC2CCC(O)(c3ccc(-c4ncccn4)cn3)CC2)C1)c1cccc(C(F)(F)F)c1` (stereo partly drawn), which Potency is on record?
Answer: inactive

Question: Which Potency does the source give for `CCNC(=O)CCC/C=C\C[C@@H]1[C@@H](/C=C/C(O)CCc2ccccc2)[C@@H](O)C[C@@H]1O` (stereo partly drawn) here?
Answer: inactive

Tested on: PA-1
Assay: as above
Conditions: Gynecologic cancer cell panel viability, ATPlite luminescence, 48 h; series mostly up to 57.5 µM
Summary of the method: as §1

Question: With `O=C(OCc1cccc(O)c1O[C@@H]1O[C@H](CO)[C@@H](O)[C@H](O)[C@H]1O)C1(O)C(=O)C2C=CC1C1C=CC(=O)C(O)(C(=O)OCc3cccc(O)c3O[C@@H]3O[C@H](CO)[C@@H](O)[C@H](O)[C@H]3O)C21` (stereo partly drawn) as the compound, how does the activity change, negative = cytotoxicity read?
Answer: -3.46% [at 11.6 µM]

Question: Which activity change, negative = cytotoxicity does the source give for `C/C=C(\C)C(=O)O[C@H]1[C@H](O)[C@]2(COC(C)=O)[C@H](O)C[C@]3(C)C(=CCC4[C@@]5(C)CC[C@H](O[C@@H]6O[C@H](C(=O)O)[C@@H](O[C@@H]7O[C@H](CO)[C@@H](O)[C@H](O)[C@H]7O)[C@H](O)[C@H]6O[C@@H]6O[C@H](CO)[C@@H](O)[C@H](O)[C@H]6O)[C@](C)(CO)C5CC[C@]43C)[C@@H]2CC1(C)C` (stereo partly drawn) here?
Answer: 25.1% [at 11.6 µM]

Question: Which Potency does the source give for `CC(=O)O[C@@H]1C[C@@]23C[C@@]24CC[C@H](OC2OC[C@@H](O)[C@H](O)[C@H]2O)C(C)(C)[C@@H]4CC[C@H]3[C@]2(C)CC3OC4(C[C@@H](C)C3[C@@]12C)OCC1(C)OC14` (stereo partly drawn) here?
Answer: inactive

Question: With `COc1ccc2c(c1O)OC[C@H]1c3ccc(O)cc3O[C@@H]21` as the compound, how does the Potency read?
Answer: inactive

Question: `CC1=CC(=O)C2C(C)(C)CCCC2(C)C12CCC1(COC(=O)C1)O2` (stereo not drawn) was tested. Which Potency did it give?
Answer: inactive

Question: `C[C@]1(O)CC[C@@H]2C(C(=O)O)=CO[C@@H](O[C@@H]3O[C@H](COC(=O)c4ccc(O)cc4)[C@@H](O)[C@H](O)[C@H]3O)[C@@H]21` was tested. Which Potency did it give?
Answer: inactive

Question: For `O=C(c1ccccn1)c1cnn2c(-c3ccncc3)ccnc12`, which Potency is on record?
Answer: inactive

Question: With `C=CC1(C)C=C2C(O)CC3C(C)(C(=O)O)CCCC3(C)C2CC1` (stereo not drawn) as the compound, how does the Potency read?
Answer: inactive

Question: `COC(=O)C1=CO[C@@H](O[C@@H]2O[C@H](COC(=O)/C=C/c3cc(OC)c(O)c(OC)c3)[C@@H](O)[C@H](O)[C@H]2O)[C@@H]2C(CO)=CC[C@H]12` was tested. Which Potency did it give?
Answer: inactive

Question: With `CC12CCC3C(C)(C)C(O)CCC3(C)C1Cc1c(oc(C(=O)O)cc1=O)O2` (stereo not drawn) as the compound, how does the Potency read?
Answer: inactive

Question: `C=C(C)C(C)C1OC23CC4(CO2)C(CCC2C5(C)CCC(OC6OCC(O)C(OC7OC(CO)C(O)C(OC8OCC(O)C(O)C8O)C7O)C6OC6OC(CO)C(O)C6O)C(C)(C)C5CCC24C)C3C(C)(O)C1OC(C)=O` (stereo not drawn) was tested. Which activity change, negative = cytotoxicity did it give?
Answer: -1.12% [at 11.6 µM]

Question: With `CC(=O)Oc1cc2c(s1)CCN([C@H](C(=O)C1CC1)c1ccccc1F)C2` as the compound, how does the Potency read?
Answer: inactive

Question: For `Cc1ncc([N+](=O)[O-])n1CC(O)CN1CCOCC1` (stereo not drawn), which Potency is on record?
Answer: inactive

Question: How did the Potency turn out when `O=C(c1ccc(NS(=O)(=O)c2cccc3cccnc23)cc1)N1CCN(CC2CC2)CC1` was run?
Answer: inactive

Question: `C/C(=C\CCC(C)(O)c1ccc(C)cc1)C(=O)O` (stereo not drawn) was tested. Which Potency did it give?
Answer: inactive

Question: For `COc1cc(C2Oc3c(OC)cc(/C=C/C(=O)OC[C@H]4O[C@@H](OC(C)(C)C(=O)O)[C@H](O)[C@@H](O)[C@@H]4O)cc3C2CO)ccc1O` (stereo partly drawn), which Potency is on record?
Answer: inactive

Question: How did the Potency turn out when `CC(C)CC1NC(=O)C(C(C)c2ccccc2)NC(=O)C(C(C)C)NC(=O)C(C)NC(=O)CCCNC(=O)C(Cc2c[nH]c3ccccc23)NC(=O)C(C)NC1=O` (stereo not drawn) (cyclo([GABA]AV[ξPhe(βξ-Me)]LAW); configuration not given here) was run?
Answer: inactive

Question: Which Potency does the source give for `C=CC1C(O[C@@H]2O[C@H](CO)[C@@H](O)[C@H](O)[C@H]2O)OC=C(C(=O)OC)C1CC(=O)O` (stereo partly drawn) here?
Answer: inactive

Question: How did the Potency turn out when `CC1CCC2(NC1)OC1C(=O)C3C4CCC5CC(O[C@@H]6O[C@H](CO)[C@@H](O)[C@H](O)[C@H]6O[C@@H]6O[C@@H](C)[C@H](O)[C@@H](O)[C@H]6O)CCC5(C)C4CCC3(C)C1C2C` (stereo partly drawn) was run?
Answer: inactive

Question: `C=C(C(=O)O)C1CCC(C)C2CCC(=O)OC2(C)C1` (stereo not drawn) was tested. Which Potency did it give?
Answer: inactive

Question: For `CC1(C)C(=O)N2c3ccccc3[C@]3(CC(n4cnc5ccccc5c4=O)C(=O)O3)[C@H]2N1O` (stereo partly drawn), which Potency is on record?
Answer: inactive

Question: For `CC(C)c1nc(N(C)S(C)(=O)=O)nc(-c2ccc(F)cc2)c1/C=C/[C@@H](O)C[C@@H](O)CC(=O)O`, which Potency is on record?
Answer: inactive

Question: `O=C(O)Cc1nn(Cc2nc3cc(C(F)(F)F)ccc3s2)c(=O)c2nccnc12` was tested. Which Potency did it give?
Answer: inactive

Question: How did the Potency turn out when `O=C(O)CCc1cc2ccoc2cc1O[C@@H]1O[C@H](CO[C@@H]2OC[C@](O)(CO)[C@H]2O)[C@@H](O)[C@H](O)[C@H]1O` was run?
Answer: inactive

Question: `COc1ccc(/C=C/C(=O)O[C@@H]2[C@@H](OC(C)=O)[C@@H](OC(C)=O)[C@H](O[C@H]3[C@@H]4C=CO[C@@H](O[C@@H]5O[C@H](CO)[C@@H](O)[C@H](O)[C@H]5O)[C@@H]4[C@@]4(CO)O[C@@H]34)O[C@H]2C)cc1O` was tested. Which Potency did it give?
Answer: inactive

Question: With `C=CC(C)(O)CC/C=C(\C)C(=O)OC1CC2(C(=O)O)CCC3(C)C(=CCC4C5(C)CCC(OC6OC(COC7OCC(O)C(O)C7O)C(O)C(OC7OCC(O)C(O)C7O)C6OC6OC(CO)C(O)C(O)C6OC6OCC(O)C(O)C6O)C(C)(C)C5CCC43C)C2CC1(C)C` (stereo not drawn) as the compound, how does the activity change, negative = cytotoxicity read?
Answer: 9.33% [at 6.55 µM]

Question: For `C=C1CC2[C@]3(C)C(=C(O)C(=O)[C@@]2(C)[C@]2(C(=O)OC)C(=O)C(C)OC(=O)[C@@]12C)C(C)(C)C(=O)CC3O` (stereo partly drawn), which Potency is on record?
Answer: inactive

Question: With `C=C1CCC(OC(C)=O)C2(C)CC3(O)OC(=O)C(C)=C3CC12` (stereo not drawn) as the compound, how does the Potency read?
Answer: inactive

Question: `C[C@@H]1CC[C@H]2C(C)(C)[C@H](O)[C@H](O)C[C@]2(C)[C@@]12Cc1c(O)cc3c(c1O2)CNC3=O` was tested. Which Potency did it give?
Answer: inactive

Question: For `C[C@H]1[C@H](C)CC[C@]2(C(=O)O[C@@H]3O[C@H](CO)[C@@H](O)[C@H](O)[C@H]3O)CC[C@]3(C(=O)O)C(=CCC4[C@@]5(C)CC[C@H](O[C@@H]6O[C@H](CO)[C@@H](O)[C@H](O)[C@H]6O)C(C)(C)C5CC[C@]43C)[C@H]12` (stereo partly drawn), which activity change, negative = cytotoxicity is on record?
Answer: 5.91% [at 11.6 µM]

Question: Which Potency does the source give for `C1CCN2CC3C[C@@H](CN4CCCC[C@@H]34)[C@H]2C1` here?
Answer: inactive

Question: With `O=C(COc1ccc(Cl)cc1)NC1CCC(NC(=O)COc2ccc(Cl)cc2)CC1` (stereo not drawn) as the compound, how does the Potency read?
Answer: inactive

Question: `COc1cc(C(O)C(CO)Oc2ccc(CCCO[C@@H]3O[C@@H](C)[C@H](O)[C@@H](O)[C@H]3O)cc2OC)ccc1O` (stereo partly drawn) was tested. Which Potency did it give?
Answer: inactive

Question: Which Potency does the source give for `CC(C)=CC/C=C(/C)[C@H]1CC[C@]2(C)[C@@H]1[C@H](O)CC1[C@@]3(C)CC[C@H](O)C(C)(C)[C@@H]3[C@@H](O[C@@H]3O[C@H](CO)[C@@H](O)[C@H](O)[C@H]3O[C@@H]3O[C@@H](C)[C@H](O)[C@@H](O)[C@H]3O)C[C@]12C` (stereo partly drawn) here?
Answer: inactive

Question: `CC1CC(O)C2(C)C(C(=O)O)=CCCC2C1(C)CCc1ccoc1` (stereo not drawn) was tested. Which Potency did it give?
Answer: inactive

Question: `C/C=C(\C)C(=O)O[C@@H]1CC2[C@@H](CC=C3C[C@@H](O[C@H]4C[C@H](OC)[C@H](O[C@H]5C[C@H](OC)[C@H](O[C@H]6C[C@H](OC)[C@H](O[C@H]7C[C@@H](OC)[C@H](O[C@@H]8O[C@H](CO)[C@@H](O)[C@H](O)[C@H]8O)[C@@H](C)O7)[C@@H](C)O6)[C@@H](C)O5)[C@@H](C)O4)CC[C@@]32C)[C@@]2(O)CC[C@H](C(C)=O)[C@@]12C` (stereo partly drawn) was tested. Which activity change, negative = cytotoxicity did it give?
Answer: -8.02% [at 6.55 µM]

Question: How did the activity change, negative = cytotoxicity turn out when `C[C@@H]1O[C@@H](O[C@H]2[C@H](OC(=O)[C@]34CCC(C)(C)C[C@H]3C3=CCC5[C@@]6(C)C[C@H](O)[C@H](O[C@@H]7O[C@H](CO[C@@H]8OC[C@H](O)[C@H](O)[C@H]8O)[C@@H](O)[C@H](O)[C@H]7O)C(C)(C)C6CC[C@@]5(C)[C@]3(C)C[C@H]4O)OC[C@@H](O)[C@@H]2O)[C@H](O)[C@H](O[C@@H]2OC[C@](O)(CO)[C@H]2O)[C@H]1O[C@@H]1OC[C@H](O)[C@H](O[C@@H]2OC[C@@H](O)[C@H](O)[C@H]2O)[C@H]1O` (stereo partly drawn) was run?
Answer: 9.54% [at 6.55 µM]

Question: How did the Potency turn out when `O=C(NCC(=O)N1CC[C@H](NC2CCC(O)(c3ccc(-c4ncccn4)cn3)CC2)C1)c1cccc(C(F)(F)F)c1` (stereo partly drawn) was run?
Answer: inactive

Question: `CCNC(=O)CCC/C=C\C[C@@H]1[C@@H](/C=C/C(O)CCc2ccccc2)[C@@H](O)C[C@@H]1O` (stereo partly drawn) was tested. Which Potency did it give?
Answer: inactive
